# In all, about 190,000 compounds went through this assay and about 1,300 (0.68%) were called active. For the sample, actives were picked, then their nearest neighbours and some compounds at random. A number with no mark means an inactive call. Cut-off read from the data, not from the text of the source: active = inhibition above about 50%; inactive = the rest.
# Target: Mannose-6-phosphate isomerase (Homo sapiens) (UniProt P34949)
# Test: human PMI inhibitors, high substrate, primary screen, biochemical, fluorescence intensity, high mannose 6-phosphate (AID 1220)
# Settings: recombinant PMI enzyme, coupled fluorescence intensity; at 20 µM; hits give high values
# Mannose-6-phosphate isomerase (Homo sapiens), sequence (P34949 whole entry, looked up): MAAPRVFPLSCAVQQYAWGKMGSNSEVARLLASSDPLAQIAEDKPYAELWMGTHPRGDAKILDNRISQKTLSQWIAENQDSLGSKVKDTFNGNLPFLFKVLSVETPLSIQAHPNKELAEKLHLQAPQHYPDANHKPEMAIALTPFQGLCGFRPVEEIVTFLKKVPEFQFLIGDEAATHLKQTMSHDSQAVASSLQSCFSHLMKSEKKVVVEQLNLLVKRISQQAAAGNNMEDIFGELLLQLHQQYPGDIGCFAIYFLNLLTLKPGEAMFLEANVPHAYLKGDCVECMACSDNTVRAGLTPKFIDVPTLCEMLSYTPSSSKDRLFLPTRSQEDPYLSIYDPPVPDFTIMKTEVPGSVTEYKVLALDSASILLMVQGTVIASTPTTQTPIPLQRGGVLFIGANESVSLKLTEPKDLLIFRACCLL
row,SMILES,inhibition
1,c1ccc(-c2nc3ccccc3[nH]2)nc1,15.7%
2,CCCCNC(=O)c1onc(CSc2ccccc2F)c1C(=O)O,-0.1%
3,COc1ccc(N2CCC(CNC(=S)Nc3cccc(C)c3)C2)cc1 (stereo not drawn),50.4% (active)
4,Nc1ccc(N2CCCCC2)c2nonc12,68.3% (active)
5,CN1CCN(S(=O)(=O)c2ccc3c(c2)OCCO3)CC1,-4.9%
6,O=C(Nc1ccc(F)cc1F)Nc1ccc(F)cc1F,-3.6%
7,O=C(NCc1ccccc1)C1=C[C@@H](c2csc3ccccc23)C[C@@H](OCc2ccc(CO)cc2)O1,44.5%
8,O=c1[nH]c2cc3c(cc2cc1CN(Cc1nnnn1CC1CCCO1)C1CCCCC1)OCO3 (stereo not drawn),5.5%
9,O=C(O)CCCN1C(=O)/C(=C/c2ccc(-c3nc4ccccc4s3)o2)SC1=S,-50.1%
10,Cc1ccc(NC(=S)Nc2ccc3cn[nH]c3c2)cc1,57.8% (active)
11,O=C(Nc1ccc2c(c1)CCC2)c1ccccc1F,-3.5%
12,COc1cc(/C=C(\C#N)C(=O)c2c(C)[nH]c3ccccc23)cc(OC)c1OC,10.2%
13,O=C(CSc1ccc(-c2ccc(F)cc2)nn1)N1CCCc2ccccc21,13.5%
14,Cc1ccc(N)cc1-n1c(C)ccc1C,27.5%
15,CC(=C/c1ccco1)/C=N/NC(=O)c1nnn(-c2nonc2N)c1CN(C)C,59.6% (active)
16,COC(=O)c1ccccc1NC(=O)N1CCN(C(=O)c2ccco2)CC1,13.1%
17,CCCCCCn1c(=O)[nH]c2nc3cc(N)ccc3nc2c1=O,24%
18,Cc1ccc(-n2c(=S)[nH]c3sc4c(c3c2=O)CCC4)cc1,9.7%
19,CC(=O)N(C(C)=O)n1c(/C=C/c2cccc([N+](=O)[O-])c2)nc2ccccc2c1=O,15.3%
20,COc1ccc2[nH]c(=O)c(CNc3ccccc3)cc2c1,44.2%
21,CNc1nc(-c2c[nH]c3ccccc23)cs1,-53.9%
22,CC1(C)Oc2ccc(C(=O)N3CCCC3)cc2N(CC(=O)NCc2ccccc2)C1=O,-8.2%
23,COc1ccccc1Oc1ccc2c(c1)C(=O)N(c1ccc(Br)c3cccnc13)C2=O,8.4%
24,COC(=O)COc1c(Cl)cc(Cl)c2ccc(C)nc12,10.1%
25,COc1oc(-c2ccccc2C)nc1C(F)(F)F,1.8%

row,SMILES,inhibition
1,CCC12CN3CC(CC)(CN(C1)C3c1ccccc1Cl)C2O (stereo not drawn),6.4%
2,COc1ccc2cc3[n+](cc2c1OC)CCc1cc2c(cc1-3)OCO2,33.7%
3,Cc1cc2c3c(c1)C1(C(=O)N3C(C)(C)CC2C)C(C#N)=C(N)Oc2cc(O)ccc21 (stereo not drawn),18.9%
4,CCOC(=O)C1CCCN(c2cc(NCCCO)c([N+](=O)[O-])c3nonc23)C1 (stereo not drawn),55.2% (active)
5,CCn1c(CSc2nc3ccccc3s2)nnc1SCC(N)=O,1.7%
6,CCOC(=O)c1c(C)oc2c1C(=O)c1ccccc1C2=O,-16.2%
7,Cc1ccc(Nc2nc(Nc3ccc(C)cc3)nc(SC3=NCCS3)n2)cc1,8.1%
8,Cc1cc2nnc(SC3CCCCN(C(=O)c4ccc(F)cc4)C3=O)n2c2ccccc12 (stereo not drawn),3%
9,O=C1c2ccccc2C(=O)c2cc(S(=O)(=O)Nc3ccccc3)ccc21,60.3% (active)
10,O=C(C1=C[C@H](c2csc3ccccc23)C[C@H](OCCCCO)O1)N1CCOCC1,9.5%
11,CN(CC(=O)N1CCCc2c1c(=O)oc1ccc(O)cc21)Cc1ccccc1,3.3%
12,CCC(Sc1ccc2nnc(-c3ccc(OC)c(OC)c3)n2n1)C(=O)O (stereo not drawn),-19.3%
13,CCOC(=O)c1c(C)c(C(=O)NCc2ccccn2)c(C)n1CC,12.2%
14,CN(c1ccccc1)S(=O)(=O)c1ccc(Cl)c(C(=O)Nc2ccc(-c3nc4ccccc4[nH]3)cc2)c1,3.8%
15,COc1ccc(NC(=O)CC2C(=O)N(C)C(=S)N2CCc2ccccc2F)cc1 (stereo not drawn),8.1%
16,CN1CCN(Cc2c(O)ccc3cc(Br)ccc23)CC1,64.6% (active)
17,N#Cc1ccsc1NC(=O)CN1CCN(c2ccc(O)cc2)CC1,54.7% (active)
18,COc1ccc(OC)c(NC(=O)Nc2ccccc2C)c1,1.9%
19,COc1ccc(C2=NOC(C(=O)NC3CCCCC3)C2)cc1OC (stereo not drawn),11.9%
20,CCn1c(CNc2ccc(F)cc2)nnc1SCC(=O)Nc1ccccc1OC,4%
21,O=c1c2ccccc2sn1-c1cc(S(=O)(=O)N2CCOCC2)ccc1N1CCCC1,77.3% (active)
22,CCCOC(=O)c1cc(NC(=O)/C=C/c2ccccc2)ccc1O,14.7%
23,CCOc1cc(NC(=S)Nc2cccc(OC)c2)c(OCC)cc1NC(=O)C1CC1,56.8% (active)
24,O=C(Oc1ccc(/C=N/NC(=O)c2ccccc2O)cc1)c1ccccc1,-12.7%
25,O=c1cc(N2CCOCC2)c2ccccc2o1,4.1%

row,SMILES,inhibition
1,COc1cc2nc(CN3CCC(Cc4ccccc4)CC3)[nH]c(=O)c2cc1OC,-12.9%
2,CC(=O)N(c1c(C)n(C)n(-c2ccccc2)c1=O)C1(C(=O)NC2CCCCC2)CCCCC1,1.3%
3,CC1=CCC2COC(c3ccc[n+](Cc4ccccc4)c3)C1C2 (stereo not drawn),43.6%
4,CCOc1ccccc1N(CC(=O)NC1CCCCC1)C(=O)c1nsc(Cl)c1Cl,8.5%
5,COc1ccccc1CN1CCCCC1C(=O)O (stereo not drawn),-6.1%
6,COC(=O)c1nc2ccc(N3CCOCC3)cc2c(C)c1C(=O)OC,64.4% (active)
7,O=C(Nc1cccc2cccnc12)c1cccc2ccccc12,-6.9%
8,O=C(O)c1cc2c(ccc3ccccc32)o1,9.6%
9,Cc1cc(/C=C(\C#N)C(=O)NC2CCCCCC2)c(C)[nH]1,1.5%
10,CC1CCN(c2cc(N(C)CCO)c([N+](=O)[O-])c3nonc23)CC1,50.7% (active)
11,Cc1ccc(Oc2c(F)c(F)nc(N3CCCC3)c2F)cc1,32.2%
12,Cn1cccc1CNC(=O)Nc1ccccc1,-5.8%
13,O=C(Cn1cnc2ccccc2c1=O)NCCC(=O)Nc1ccc2c(c1)OCCO2,-6.6%
14,CCOC(=O)C1(Cc2cccc(F)c2)CCN(C(=O)C2CCCO2)CC1 (stereo not drawn),-13.3%
15,COc1ccc(Cl)cc1-n1c(C)ccc1C,-6.6%
16,O=C(Nc1ccc(N2CCOCC2)c2nonc12)C1CCCC1,44.8%
17,Cc1ccc(/C=N/NC(=O)CNC(=O)COc2ccccc2)cc1,8.2%
18,Nc1nonc1-n1nnc(C(=O)O)c1-c1cccs1,0.4%
19,CCOc1cc(-c2noc(CCCC(N)=O)n2)cc(Br)c1OC,15.3%
20,Cc1nn(CC(=O)NCc2ccccc2F)c(C)c1[N+](=O)[O-],2.2%
21,O=C(COc1cccnc1[N+](=O)[O-])NCc1ccco1,65.7% (active)
22,O=[N+]([O-])c1ccccc1/C=N/n1c(-c2cccnc2)n[nH]c1=S,3.5%
23,COc1ccc(CNn2c(-c3cccs3)nc3ccccc3c2=O)cc1OC,8%
24,CCC(=O)NC(c1ccc(OC)c(OC)c1)c1cc(Cl)c2cccnc2c1O (stereo not drawn),41.1%
25,CCOC(=O)c1c(NC(=O)c2cccs2)sc2c1CC(C)(C)OC2,21.6%

row,SMILES,inhibition
1,CC1=C(C)/C(=N\OC(=O)/C=C/c2ccccc2)C=CC1=O,35.2%
2,COc1cc2c(cc1/C=C/C(=O)O)OC(C)C2 (stereo not drawn),13.7%
3,Cc1ccc(NC(=O)c2ccc(Nc3c([N+](=O)[O-])cc([N+](=O)[O-])cc3[N+](=O)[O-])cc2)cc1,3.9%
4,Cc1cccc2cc(CN(CCCN(C)C)C(=S)NCCc3ccccc3)c(=O)[nH]c12,-1.6%
5,Cc1ccc(C)c(N=Cc2ccc(-c3ccc([N+](=O)[O-])cc3)o2)c1,10.6%
6,CCOC(=O)N1CCN(C(=O)Nc2ccc3nc(C)c(C)nc3c2)CC1,48.9%
7,COc1ccc(OC)c(NS(=O)(=O)c2cc(OC)ccc2OC)c1,2.8%
8,O=C(O)c1ccccc1C(=O)Nc1ccc(Br)c2cccnc12,53.1% (active)
9,Cc1ccc(C)c(N=Cc2cc3c(cc2[N+](=O)[O-])OCO3)c1,41.6%
10,COc1ccccc1-c1nc2cc3ccccc3cc2nc1-c1ccccc1,50.6% (active)
11,CCOc1cc(NC(=S)Nc2cccc(OC)c2)c(OCC)cc1NC(=O)C(C)C,45.4%
12,C/C(=N\NC(=O)CN(c1ccccc1)S(=O)(=O)c1ccccc1[N+](=O)[O-])C(C)(C)C,8.8%
13,Cc1ccc(/C(C#N)=C\c2ccc(N3CCOCC3)o2)cc1,14.1%
14,CC(=O)Nc1ccc(NS(=O)(=O)c2cc(C)sc2C)cc1,61.6% (active)
15,CC1CCN(C(=S)Nc2ccc(F)cc2)CC1,-10.5%
16,CC1(C)C(=O)N(OCc2ccccc2)C(C)(C)C(=O)N1OCc1ccccc1,-1.9%
17,CCC(C)(C)n1nnnc1C(c1ccncc1)N1CCC(C)CC1 (stereo not drawn),-5.6%
18,COCc1ccc(O)c2ncccc12,22.6%
19,CCN1CCN(c2cc(C)c3cc(NC(=S)NCCCN4CCc5ccccc5C4)ccc3n2)CC1,27.2%
20,O=C(CCCN1C(=O)c2cccc3cccc(c23)C1=O)N1CCN(c2ncccn2)CC1,10.1%
21,COc1ccc(/C=N/NS(C)(=O)=O)c(OC)c1,8.2%
22,N#C/C(=C\c1ccc(-c2ccccc2[N+](=O)[O-])o1)C(=O)N1CCOCC1,45.8%
23,CCC1CCCCN1C(=O)c1sc2ncnc(N(CC)CC)c2c1C (stereo not drawn),-1.9%

# Source: PubChem BioAssay AID1220 (Sanford-Burnham Center for Chemical Genomics, 2008)
